Molecules are shown by their SMILES. ± gives the standard deviation of the averaged measurements.

This assay deals with (4S)-cis-verbenol A-neuron OSN class. Put plainly: net action potential response of A-neuron (blank-subtracted) (spikes/s (Hz)); higher = stronger excitation. Particulars: 10 µg on filter paper; neuron: A neuron (large spike amplitude). As to the method:
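Single sensillum recordings from antennal olfactory sensilla of live adult Ips typographus. Each compound was 10 µg in paraffin oil on filter paper, delivered as a 0.5 s puff. Net response = spikes in the first 0.5 s of response minus the 0.5 s pre-stimulus count, doubled to give Hz, with blank response subtracted. Values are for the large-spike A-neuron class of each of seven sensillum types that co-house the lanierone B-neuron; N = 1-4 sensilla, averaged.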
For `CC1=CC(C)(C)C=C(O)C1=O` [Lanierone], the “net action potential response” value was found to be 1.33 ± 5.8.

As to `C=C1[C@@H]2CC[C@@H](C2)C1(C)C` (racemic) [(±)-Camphene], the “net action potential response” value is 4 ± 3.5.

For the compound `CC(=O)OC/C=C(\C)CCC=C(C)C` [Geranyl acetate], the “net action potential response” value is -2.67 ± 4.2. On to `C=CC(C)(C)O` [2-Methyl-3-buten-2-ol], for which the “net action potential response” value was -4 ± 4. With `C=CC(O)CCCCC` (racemic) [(±)-1-Octen-3-ol], the “net action potential response” value is 2.67 ± 3.1. `CCCCCC=O` [Hexanal]: the “net action potential response” value turned out to be 0.667 ± 5. With `CC1=CCC(C(C)C)=CC1` [γ-Terpinene], the “net action potential response” value was -5.33 ± 4.2. The result for `C[C@H]1C(=O)C[C@H]2C[C@@H]1C2(C)C` [(-)-Pinocamphone] reads 2.67 ± 6.4; that for `Cc1ccc(C(C)C)cc1` [p-Cymene], -2 ± 4; that for `C=Cc1ccccc1` [Styrene], 1.33 ± 9. As to `CC1=C[C@@H](O)[C@H]2C[C@@H]1C2(C)C` [(-)-trans-Verbenol], the “net action potential response” value worked out at 52.7 ± 13. The result for `CCCCCC(O)CC` (racemic) [(±)-3-Octanol] reads -6.67 ± 1.1; that for `CC(=O)OCc1ccccc1` [Benzyl acetate], 1.33 ± 8.1.

As for `CC/C=C/CCO`, the “net action potential response” value turned out to be 2.67 ± 7. Regarding `CCCCCCO` [1-Hexanol], the “net action potential response” value was -1.33 ± 4.6. As to `CC1(C)C2CC=C(CO)C1C2` (racemic) [(±)-Myrtenol], the “net action potential response” value amounted to 4.67 ± 1.1.

For `OCCc1ccccc1` [2-Phenylethanol], the “net action potential response” value is -2 ± 6.9.

In the case of `CCC/C=C/C=O` [(E)-hex-2-enal], the “net action potential response” value came to 4 ± 10. The result for `CC(=O)c1ccccc1` [Acetophenone] reads 0.667 ± 1.1.

In the case of `CC12CCC(CC1=O)C2(C)C` (racemic) [(±)-Camphor], the “net action potential response” value was -2.67 ± 8.1.

In the case of `CC(C)[C@@]12CC[C@@](C)(O)[C@@H]1C2` [(+)-trans-4-Thujanol], the “net action potential response” value is -0.667 ± 3.1. Under `C=C1CCC2CC1C2(C)C` (stereo not drawn) [(-)-β-Pinene] stands -3 ± 4.2. On to `CC/C=C\CCO`, for which the “net action potential response” value is -0.667 ± 3.1. Take `COc1ccccc1` [Anisole]: the “net action potential response” value came to 1.33 ± 7.6. With `CCC/C=C\CO`, the “net action potential response” value is 1.33 ± 4.2. In the case of `C=C(C)[C@@H]1CC=C(C)CC1` [(-)-Limonene], the “net action potential response” value was found to be 0.667 ± 8.1. Regarding `C[C@@H]1C(=O)C[C@H]2C[C@@H]1C2(C)C` [(+)-Isopinocamphone], the “net action potential response” value was -0.667 ± 4.6. Under `CCC1CCC2(CCCO2)O1` (racemic) [(±)-Chalcogran] stands 1.33 ± 5. As for `C=CC(=C)CC(O)C=C(C)C` (racemic) [(±)-Ipsdienol], the “net action potential response” value was -2.67 ± 2.3. With `C=C(C)C1CC=C(C)C(=O)C1` (racemic) [(±)-Carvone], the “net action potential response” value came out at 2 ± 4.

On to `CC12CCC(CC1)C(C)(C)O2` [1,8-Cineole], for which the “net action potential response” value is 1.33 ± 4.2. Take `CC(=O)OCCC(C)C` [3-Methylbutyl acetate]: the “net action potential response” value is -4 ± 4. On to `COc1ccc(C)cc1OC` [3,4-Dimethoxytoluene], for which the “net action potential response” value is -2.67 ± 2.3. For `CC(=O)OCCc1ccccc1` [2-Phenethyl acetate], the “net action potential response” value is -2 ± 4. In the case of `C=Cc1ccc(OC)cc1` [4-Vinyl anisole], the “net action potential response” value is 0.667 ± 5. Regarding `c1ccc2c(c1)CCO2` [2,3-Dihydrobenzofuran], the “net action potential response” value is 0 ± 2. As to `CC1=CCC2C(C1)C2(C)C` (single isomer, unassigned; (+)) [(+)-3-Carene], the “net action potential response” value came out at 3.33 ± 7. `CC(=O)CC/C=C(\C)CCC=C(C)C` [Geranylacetone]: the “net action potential response” value amounted to 3.33 ± 6.1. Take `C=CC(=C)C[C@@H](O)CC(C)C` (racemic) [(±)-Ipsenol]: the “net action potential response” value amounted to 1.33 ± 4.2. As to `CC1=CCC2CC1C2(C)C` (stereo not drawn) [(+)-α-Pinene], the “net action potential response” value is -2 ± 7.2.

For the origin of these results see the supplement of paper PMC11577813, “Eurasian spruce bark beetle detects lanierone using a highly expressed specialist odorant receptor, present in several functional sensillum types” (BMC Biology, 2024).
